Source: PubChem
Pf growth 48h = Primary qHTS for delayed death inhibitors of the malarial parasite plastid, 48 hour incubation; P. falciparum luciferase growth in erythrocytes, 48 h; Potency, µM (series often up to 28.7 µM), for the others: at the top dose activity change, negative = inhibition, usual class: inhibitors; 310,000 compounds, 5.9% hits
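Read-out is firefly luciferase luminescence from an integrated reporter in P. falciparum, so falling signal marks reduced parasite growth. Infected erythrocytes were at 2% hematocrit and 0.1% parasitemia (final) in Albumax-supplemented RPMI 1640.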
AMA1-RON2 inh = qHTS for Inhibitors of AMA1-RON; Towards Development of Antimalarial Drug Lead: Primary Screen; Plasmodium falciparum AMA1 (3D7) - RON2 peptide interaction; AlphaScreen AMA1-biotinylated RON2 peptide binding; Potency, µM (titrated, usually from 58.2 µM), for inactives: at the top dose activity change, negative = inhibition, most hits filed as inhibitors; 360,000 compounds, 0.2% hits; AID 720542, 2013;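 further: 0% = vehicle wells and -100% = peptide control; nearly all actives have a fitted effect of over 45% in size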
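AMA1 (3D7) with his tag at 25 nM final met compounds first, then biotinylated RON2 peptide at 25 nM; detection used donor plus acceptor beads, 10 µg/mL apiece, read by AlphaScreen after 30 min at room temperature.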
VACV Venus inh = qHTS for Stage-Specific Inhibitors of Vaccinia Orthopoxvirus: Venus Reporter Primary qHTS | Vaccinia virus Venus reporter expression, fluorescence | Potency, µM (highest dose often 36.5 µM), for inactives: at the top dose activity change, negative = inhibition, hits mostly inhibitors | 330,000 compounds, 0.46% hits | AID 720580, 2013; calls by dose curve; tested in A549 cells; further: nearly all actives have a fitted effect of over 30% in size
Pf growth 96h = Primary qHTS for delayed death inhibitors of the malarial parasite plastid, 96 hour incubation. 320,000 compounds, 6.9% hits. AID 504834, 2011. Potency, µM (series often up to 28.7 µM), without a hit: at the highest dose activity change, negative = inhibition, hits mostly inhibitors. P. falciparum luciferase reporter growth, 96 h
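Parasite growth measured via integrated firefly luciferase reporter in P. falciparum. Infected erythrocytes at 2% hematocrit, 0.05% parasitemia final were treated 96 hours at 37 C under 5% CO2, and luminescence was read.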
VACV mCherry inh = qHTS for Stage-Specific Inhibitors of Vaccinia Orthopoxvirus: mCherry Reporter Primary qHTS | AID 720579, 2013 | Potency, µM (top dose mostly 36.5 µM), for inactives: at the top dose activity change, negative = inhibition, usual class: inhibitors | 310,000 compounds, 0.63% hits | Vaccinia virus mCherry reporter infection, fluorescence; calls by dose curve; tested in A549 cells; further: nearly all actives have a fitted effect of over 35% in size
Numbers without * were called inactive; i = inactive; ? = inconclusive; · = no result given; [ ] = remark or other dose. Rows were chosen to be rich in hits. Some 8.7% of all compounds tested hit in one or more screens of this group. Unless noted, the call rests on the fitted dose curve; in most records, active means well fitted curve in the direction sought with a large enough effect; inconclusive means small, poorly fitted or top-dose-only effect, or another doubt; inactive means no such curve, though single readings can be large; an effect the other way counts as inactive or inconclusive. Unless noted, on the % scale 0 is the no-effect control and ±100 the full control effect; potency means the concentration at half of the fitted maximal effect.

SMILES	Pf growth 48h	AMA1-RON2 inh	VACV Venus inh	Pf growth 96h	VACV mCherry inh
N#C/C(=C\c1c(F)cccc1Cl)c1nn(-c2ccccc2)c(-n2cccc2)c1C#N	12µM*	-10%	-9%	?	-6%
N#Cc1cn(Cc2cccc(Cl)c2)c2ccccc12	9.3µM*	39%	0%	6%	-20%
CC(C)N(CCO)Cc1nc(C(c2ccccc2)c2ccccc2)no1	?	-22%	-24%	9.3µM*	-14%
Cc1ccc(OCc2nnc(SCc3ccc(C#N)cc3)n2-c2ccc(C)cc2)cc1	13µM*	-14%	-29%	·	-30%
Cc1ccc2[nH]c(-c3cccc(F)c3)cc(=O)c2c1	5.2µM*	-4%	?	4.1µM*	?
O=S(=O)(Nc1ccc(Cl)cc1NS(=O)(=O)c1ccccc1)c1ccccc1	·	39%	-23%	·	-4%
CCN(CC)S(=O)(=O)c1cccc(C(=O)N/N=C/c2ccc([N+](=O)[O-])o2)c1	?	9%	?	4.1µM*	?
c1cc2nnnn2nc1N1CCCCC1	-10%	6%	-26%	-14%[5.75 µM]	i
COc1cc(/C=C2\SC(N)=NC2=O)ccc1OCC(=O)Nc1ccccc1C	5.9µM*	-15%	·	5.2µM*	·
Fc1ccc(-c2csc(=S)[nH]2)cc1	33%[5.75 µM]	101%	-14%	-1%	-6%
Clc1ccc(OCCN2CCOCC2)cc1Cl	·	20%	-14%	26%	-16%
Cc1ccc(C(=O)Nc2nnc(-c3ccco3)o2)cc1	89%	25%	-17%	?	-23%
COc1ccc(-n2cc(CNCCc3ncc(C)[nH]3)c(-c3ccccc3Cl)n2)cc1	-12%	35%	-8%	?	i
Cc1cc(C)n(-c2ccc(C(=O)N3CCN(S(=O)(=O)c4ccc(C(C)C)cc4)CC3)cc2)n1	12µM*	1%	·	?	·
O=C(NCCCN=C1NS(=O)(=O)c2ccccc21)c1ccc(F)cc1	10%	5%	-10%	-2%	i
Cc1ccc(Cl)cc1N1CCN(C(=O)c2cc(S(=O)(=O)N3CCCCCC3)cn2C)CC1	·	·	-27%	·	-36%
COc1ccc(/C=C/c2c([N+](=O)[O-])c(=O)n(C)c(=O)n2C)cc1	?	-20%	-4%	13µM*	-14%
Cc1ccc(O)c(-c2n[nH]c3c2C(c2ccccc2F)N(Cc2ccco2)C3=O)c1 (stereo not drawn)	·	·	-13%	·	-11%
CCc1ccc(NC(=O)C(C)OC(=O)c2ccc(-n3cnnn3)cc2)cc1 (stereo not drawn)	0%	-3%	10%	19%	i
Cc1ccc(NC(=O)c2cc(=O)c3ccccc3o2)cc1S(=O)(=O)N1CCOCC1	8.3µM*	-2%	·	4.7µM*	·
COCCCNC(=O)c1ccc([N+](=O)[O-])cc1	30%	-4%	-16%	5%	i
COc1ccc2cc(C(c3nnnn3Cc3ccccc3)N3CCCCCC3)c(=O)[nH]c2c1 (stereo not drawn)	?	9%	·	?	·
CCOc1ccc(CN(C)Cc2cc(=O)oc3cc(C)c(Cl)cc23)cc1	?	5%	-4%	?	i
Cn1c(=O)n(C)c2cc([N+](=O)[O-])c(N3CCN(S(=O)(=O)c4ccc(C(C)(C)C)cc4)CC3)cc21	9.3µM*	-10%	-14%	?	?
Cc1cccc(N=C2NN=C(c3c(C)[nH]c4ccccc34)CS2)c1	2.6µM*	13%	?	1.5µM*	?
COc1ccc(CNCc2ccc(C(=O)O)s2)cc1	·	·	0%	·	-7%
Cc1ccc2oc(=O)cc(CN3CCOCC3)c2c1	-3%	-6%	17%	7.4µM*	·
O=C(Nc1ccc(Cl)c(Cl)c1)N(Cc1c[nH]c2ccccc12)C1CCCCC1	·	·	-3%	·	-4%
Cc1c(C(=O)N(C)CCOc2ccccc2)oc2c(Cl)cccc12	?	8%[11.6 µM]	-13%	-11%	-23%
O=C(NNC(=O)c1ccccc1Br)c1ccc(Cl)cc1	48%	58%	-9%	164%	-8%
